The full ranking holds about 18,000 sequences; the median of “log2 normalized intensity” is about 0.39, and the highest 2% start at about 6.6. The sample holds the highest values, similar sequences and a random draw of the others, so the mix is not that of the screen.
The sequences below were run against T1, HNF4alpha2 (COS-7 nuclear extract) (Homo sapiens, UniProt P41235 1-474) (assay: protein-binding microarray; COS-7 nuclear extract on double-stranded Agilent 4x180k PBM; binding buffer, salt, pH and temperature not given in the material; high values mean tight binding). Conditions: chain copies: 2; label: 3' end of strand 1 on the slide; dsDNA, one strand shown.
T1 sequence: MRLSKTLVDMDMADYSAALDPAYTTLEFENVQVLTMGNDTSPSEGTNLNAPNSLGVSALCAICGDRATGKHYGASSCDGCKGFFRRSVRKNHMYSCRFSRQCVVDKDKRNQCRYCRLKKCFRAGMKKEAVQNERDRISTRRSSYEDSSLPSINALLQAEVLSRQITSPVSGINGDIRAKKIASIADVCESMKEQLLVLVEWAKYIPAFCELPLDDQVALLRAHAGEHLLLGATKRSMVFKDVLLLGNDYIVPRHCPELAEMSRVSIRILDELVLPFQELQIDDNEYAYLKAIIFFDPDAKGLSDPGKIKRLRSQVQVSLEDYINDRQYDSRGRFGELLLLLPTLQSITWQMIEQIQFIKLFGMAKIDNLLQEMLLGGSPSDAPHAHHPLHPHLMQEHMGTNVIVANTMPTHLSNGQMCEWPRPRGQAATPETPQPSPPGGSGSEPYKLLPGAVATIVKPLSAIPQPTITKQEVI
Procedure, shortened: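 The binding signal is Agilent software's gProcessedSignal after background correction and normalization. Arrays were a custom Agilent SurePrint G3 4x180k design of double-stranded ~60-nt oligonucleotides with ~44,000 test sequences in quadruplicate, probed with nuclear extracts of COS-7 cells transiently expressing a human HNF4α isoform. Scans were made at 2-µm resolution on an Agilent G2565CA scanner.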

| Sequence | binding signal [log2 normalized intensity] |
| --- | --- |
| GGATAATGATAAAGAGATTGGACTTTGGCCGCCTAGGGAGATTAGAGTATCGGTCGA | 8.99 |
| AATGATTGCATAATCTGGCTCCAAAGTCTAGCCTAGGGAGATTAGAGTATCGGTCGA | 2.2 |
| ATCTCTAAGCTACTGAAAATGACCTTTGTTGCCTAGGGAGATTAGAGTATCGGTCGA | 6.11 |
| GCTTTTGGAAGGACTTCGAATGGTATGCTAGCCTAGGGAGATTAGAGTATCGGTCGA | 0.461 |
| TGGGTTCTTGCCCTTTGGTCTGGAACACAGGCCTAGGGAGATTAGAGTATCGGTCGA | 3.31 |
| ATGTTGGGCAACTACCTCAAAGTTTTGTTAGCCTAGGGAGATTAGAGTATCGGTCGA | 0.0615 |
| TTATGCAGACCTTTGCCCTTTGTTTACATAGCCTAGGGAGATTAGAGTATCGGTCGA | 5.27 |
| GAGTGACCTGGTATTGCAAGTATTTCACCCGCCTAGGGAGATTAGAGTATCGGTCGA | 1.57 |
| CAGTTATCAGACAGAGGAATTCAGCAGGATGCCTAGGGAGATTAGAGTATCGGTCGA | -0.611 |
| TTCAGCCATTTTATGACCATGAGGTGACGGGCCTAGGGAGATTAGAGTATCGGTCGA | 1.6 |
| GGCATGGGAAGCAGTGAGGGTGGGTTCAAAGCCTAGGGAGATTAGAGTATCGGTCGA | 0.803 |
| TAACTTACAGTGCACTTTGACCGCTCATTTGCCTAGGGAGATTAGAGTATCGGTCGA | 5.83 |
| TGAATTCTGCAGCAGATGGCCAGCCTTTGGGCCTAGGGAGATTAGAGTATCGGTCGA | -0.936 |
| AGGAGATGTGGTGGACTTTAACGACCTTTGGCCTAGGGAGATTAGAGTATCGGTCGA | 4.66 |
| GGCCTTTGGACCCAGACTGAATCACACTACGCCTAGGGAGATTAGAGTATCGGTCGA | 3.76 |
| CACTGTTGCCCCTTCCAAAGTCCACCTCAAGCCTAGGGAGATTAGAGTATCGGTCGA | 4.43 |
| GGAATGTTGCTGTGCTGCCCTCTTGTGGCCGCCTAGGGAGATTAGAGTATCGGTCGA | 1.66 |
| CCCCTAAAGGAGGCAAGGTCCAAACTTCTCGCCTAGGGAGATTAGAGTATCGGTCGA | 1.7 |
| GGGCGTGTGTTAGACTTTGGACCTGGCCTGGCCTAGGGAGATTAGAGTATCGGTCGA | 7.25 |
| TTTGGAATTGTGTCACTCCCCAGGAATGTGGCCTAGGGAGATTAGAGTATCGGTCGA | 1.89 |
| GTATTAACATGTAAATATGACCTTTGCTTTGCCTAGGGAGATTAGAGTATCGGTCGA | 6.44 |
| TCTTGACCAGGCAAGCTTGACCTTTGATCCGCCTAGGGAGATTAGAGTATCGGTCGA | 10.2 |

| Sequence | binding signal [log2 normalized intensity] |
| --- | --- |
| ATGCTATCTCCCAGTTCTTTTGACCTTTGCGCCTAGGGAGATTAGAGTATCGGTCGA | 7.68 |
| AACTTTGTTTGAGTTCCAAAGTCCATGTTCGCCTAGGGAGATTAGAGTATCGGTCGA | 6.61 |
| CTTATCTACTTTAAGATTTGACCCTTGGCCGCCTAGGGAGATTAGAGTATCGGTCGA | 7.08 |
| CCACTGCGACCTTTGCCCTCCCTAAATCCAGCCTAGGGAGATTAGAGTATCGGTCGA | 6.95 |
| CATTTTTTTCCACCCTCCCCTCCCCCTCCTGCCTAGGGAGATTAGAGTATCGGTCGA | 6.28 |
| GGACTTGGGACTTTCGAGTTAATGCTGGAGGCCTAGGGAGATTAGAGTATCGGTCGA | 2.54 |
| TGCCCTTGACTTTTTGTGGGGGCAGATGTTGCCTAGGGAGATTAGAGTATCGGTCGA | 1.86 |
| AGTCCAGACAAGTCCCAAGTATTTTCAGCCGCCTAGGGAGATTAGAGTATCGGTCGA | -0.962 |
| CCTCCAGGCCCCAGCCACGCCCTCTAACCCGCCTAGGGAGATTAGAGTATCGGTCGA | 2.92 |
| CTATTGCAGTAACGGCAGGGTTGTGCAGGAGCCTAGGGAGATTAGAGTATCGGTCGA | 0.453 |
| CAATAAGCAATACATTGAACTTTGAACACCGCCTAGGGAGATTAGAGTATCGGTCGA | 6.91 |
| CACAAATTGGAGAGCATCTTGGACTTGGGAGCCTAGGGAGATTAGAGTATCGGTCGA | 2.73 |
| AGGCCTGGAACCTGTCTGACAGGATGAATTGCCTAGGGAGATTAGAGTATCGGTCGA | -0.627 |
| GGTGAGGGTGAGGGTGAGGGTTAGGGGTTAGCCTAGGGAGATTAGAGTATCGGTCGA | -0.0851 |
| TGACAACTGAATGTGACCTTTTGGACCACAGCCTAGGGAGATTAGAGTATCGGTCGA | 6.82 |
| TTGCTTAAGCATAGCAAAAGTGACCTTTGCGCCTAGGGAGATTAGAGTATCGGTCGA | 8.56 |
| AATGATGATGACTTTTGACCCCAGGGGAAAGCCTAGGGAGATTAGAGTATCGGTCGA | 5.51 |
| CTGGGGCCACCCTCCTCTCTGGGTCAAAGGGCCTAGGGAGATTAGAGTATCGGTCGA | 4.74 |
| CTGCCCTTCTGACCTCCCAGGGATACTGTGGCCTAGGGAGATTAGAGTATCGGTCGA | 2.47 |
| AGCCCCACAGAGCAAAGGTCATGCATAGAAGCCTAGGGAGATTAGAGTATCGGTCGA | 4.52 |
| CTCTCGGGCCAGCTGTACAAATAAAGGATGGCCTAGGGAGATTAGAGTATCGGTCGA | -0.146 |
| AAGGCTGCAAGCAAACCTGCCCTTTGCTCCGCCTAGGGAGATTAGAGTATCGGTCGA | 5.57 |

| Sequence | binding signal [log2 normalized intensity] |
| --- | --- |
| CCTCAATGCTATCTCCCAGTTCTTTTGACCGCCTAGGGAGATTAGAGTATCGGTCGA | 2.52 |
| CACAGGTAAACATTTGCCTTTAGGGCCCCCGCCTAGGGAGATTAGAGTATCGGTCGA | 2.56 |
| GTGGGCAAGTTATCTCGGGGTGGCATGTATGCCTAGGGAGATTAGAGTATCGGTCGA | 1.14 |
| AAGGTTGGTTTTTGGAGACAGGAGTAGTCAGCCTAGGGAGATTAGAGTATCGGTCGA | 1.3 |
| CTTGGCTGTGTCCCTTGACCAAAGGTCACTGCCTAGGGAGATTAGAGTATCGGTCGA | 6.77 |
| ATAATTCAGTTTCATTGCACTTTGCCCTCTGCCTAGGGAGATTAGAGTATCGGTCGA | 8.65 |
| AAGGTCAGCAAGCCTGGAGTTCTGATGTTCGCCTAGGGAGATTAGAGTATCGGTCGA | 0.534 |
| AAGACTTTGGACTTTGGACCTGAGGCTTTTGCCTAGGGAGATTAGAGTATCGGTCGA | 9.84 |
| CTAGTTAAGTCACTGGGCTGATGACCTTTGGCCTAGGGAGATTAGAGTATCGGTCGA | 6.19 |
| AATCAACCTTTGATCGTTTGCATGCAGGGCGCCTAGGGAGATTAGAGTATCGGTCGA | 3.25 |
| AGGGAATTTCTAGGTTTGATCTTTGCCCTAGCCTAGGGAGATTAGAGTATCGGTCGA | 6.85 |
| TGCTTCTTGGCCTCTTTGTTTACACTGTGAGCCTAGGGAGATTAGAGTATCGGTCGA | 1.53 |
| CAATCCCATGACCTTTGTACTAATGATTTGGCCTAGGGAGATTAGAGTATCGGTCGA | 5.84 |
| AGTCCCTGTCCCTTCTTGGCAAGTTAATGTGCCTAGGGAGATTAGAGTATCGGTCGA | 1.94 |
| GCCACCCATCAGTGGACTTTGACCTTGTTTGCCTAGGGAGATTAGAGTATCGGTCGA | 10.6 |
| ATGGCCAGCCTTTGGACTTTGAACTGCAACGCCTAGGGAGATTAGAGTATCGGTCGA | 9.66 |
| AAAGCTGGCTGGCGGCTAGTGTACAGGTGAGCCTAGGGAGATTAGAGTATCGGTCGA | 1.06 |
| CCCTTTGCACATGCCCCTCCCAGGGACACAGCCTAGGGAGATTAGAGTATCGGTCGA | 3.12 |
| CACCAGAAAAATGTACATGTGCAAAAGCACGCCTAGGGAGATTAGAGTATCGGTCGA | 0.628 |
| TGAGAGAGCATCCAGATAAAGCTGAAGAAAGCCTAGGGAGATTAGAGTATCGGTCGA | -0.814 |
| CAGAGAGAAGCCACTGCGACCTTTGCCCTCGCCTAGGGAGATTAGAGTATCGGTCGA | 9.89 |
| TAGACTTTGGACCTGGCCTGCGGGGTCAGGGCCTAGGGAGATTAGAGTATCGGTCGA | 5.39 |

| Sequence | binding signal [log2 normalized intensity] |
| --- | --- |
| AACTAGCAACTTGGACCTTGATAGGAGTTAGCCTAGGGAGATTAGAGTATCGGTCGA | 2.88 |
| TTTGGAATTTGACCTCATTTGCTCCCAGTGGCCTAGGGAGATTAGAGTATCGGTCGA | 3.85 |
| TGTACAGGACCATGTTCTCCTAAAGTGACTGCCTAGGGAGATTAGAGTATCGGTCGA | -0.786 |
| TCTTGGAATGTTGAACCTTTCTTTGTCTTTGCCTAGGGAGATTAGAGTATCGGTCGA | 2.24 |
| TGGGCTCCTGCCTTGGAGAAGTGAACTTTGGCCTAGGGAGATTAGAGTATCGGTCGA | 4.34 |
| GAGCTTTTACCTCAAATAAAGGTCAGAGTCGCCTAGGGAGATTAGAGTATCGGTCGA | 1.79 |
| TCACAGGTTCCAGCATGGACTTCACAGCCTGCCTAGGGAGATTAGAGTATCGGTCGA | -0.535 |
| GTATCAGGGCTCAGGAATGTGGGGTCAACAGCCTAGGGAGATTAGAGTATCGGTCGA | 2.99 |
| CTTTATACCTGTACGTTACTCTGTACCTCGGCCTAGGGAGATTAGAGTATCGGTCGA | 1.19 |
| CACAGCTGGACTTTGGCTGCAAAATTTGAAGCCTAGGGAGATTAGAGTATCGGTCGA | 3.04 |
| AGGTCGCAAGCACTGGCTCTGGGGTCAAAGGCCTAGGGAGATTAGAGTATCGGTCGA | 3.1 |
| CAACCAAGTCCATCTGTATTGCCTCCTTTGGCCTAGGGAGATTAGAGTATCGGTCGA | 1.08 |
| AACTGTACTTTGGACTGGGGACCTGGTCTGGCCTAGGGAGATTAGAGTATCGGTCGA | 4.13 |
| GAGGCCAGTTTGACCTTTGCATTCTTACCCGCCTAGGGAGATTAGAGTATCGGTCGA | 5.97 |
| AAGAAGGTTTACTCAAGCAAAAAGTTTGGAGCCTAGGGAGATTAGAGTATCGGTCGA | 0.467 |
| TTGTTTTTGCTTGGAATGCCCTTATCTCATGCCTAGGGAGATTAGAGTATCGGTCGA | 2.32 |
| GAGAAGTTGCTCTTTACACCATTGCAAGGAGCCTAGGGAGATTAGAGTATCGGTCGA | -0.941 |
| TGATTTGTATGATCTTGGGTATATCCTTTAGCCTAGGGAGATTAGAGTATCGGTCGA | 1.54 |
| GGGTCATGCTGGTCTCCTTGCCCCACCCCCGCCTAGGGAGATTAGAGTATCGGTCGA | 5.55 |

— publication PMC10726135, “HNF4α isoforms regulate the circadian balance between carbohydrate and lipid metabolism in the liver”
